# Measurements: PubChem BioAssay (EPA / NIEHS)
# Results filed as inconclusive are left out. Where a structure was tested more than once in an assay, its records may differ in their call. Active and inactive are the calls of the source. Rule for the calls: active = hit-call score of the fitted dose curve at least 0.9, where 1 is the maximum; inconclusive = response in the unintended direction; inactive = score below 0.9.
# Biological target: Nucleoli Translocation, AR (gene 367) (UniProt P10275)
# Test: UPITT_HCI_U2OS_AR_TIF2_Nucleoli_Agonist: University of Pittsburgh U2OS Androgen Receptor-Transcriptional Intermediary Factor 2 (AR-TIF2) Agonism High Content Imaging Assay for Nucleoli Translocation (AID 2283998)
# Excerpt: UPITT_AR_TIF2_PPIB is a cell-based, high-content imaging assay that uses U2OS, a human osteosarcoma cell line, expressing a human androgen receptor fused to red fluorescent protein and the coactivator TIF2 fused to green fluorescent protein. UPITT_HCI_U2OS_AR_TIF2_Nucleoli_Agonist is one of four assay components measured from the UPITT_AR_TIF2_PPIB assay. It is designed to make measurements of red fluorescence localized in the nucleolar region of the cell nucleus as detected with high-content fluorescent imaging.Data from the assay component UPITT_HCI_U2OS_AR_TIF2_Nucleoli_Agonist was analyzed into 1 assay endpoint. This assay endpoint, UPITT_HCI_U2OS_AR_TIF2_Nucleoli_Agonist, was analyzed in the positive analysis fitting direction relative to DMSO as the baseline of activity. Using a type of binding reporter, measures of receptor for gain-of-signal activity can be used to understand the binding at the pathway-level as it relates to the gene AR.
# Daughter plates containing 2 uL of 10 mM compounds in DMSO were prepared and replicated from the 384-well Library of Pharmacologically Active Compounds (LOPAC) master plates using the Bravo outfitted with a 384-well transfer head. Aluminum adhesive plate seals were applied with an Abgene Seal-IT 100 (Rochester, NY) plate sealer, and the plates were stored at -20 C in a Matrical MatriMinistore (Spokane, WA) automated compound storage and retrieval system. For screening, LOPAC daughter plates were withdrawn from -20C storage, thawed to ambient temperature, centrifuged 1-2 min at 50 g, and the plate seals were removed before the transfer of 98 uL of serum-free tissue culture medium (SFM) into wells using the BioTek Microflo liquid handler (BioTek, Winooski, VT) to generate a 200 uM intermediate stock concentration of library compounds (2.0% DMSO). The diluted compounds were mixed by repeated aspiration and dispensation using a 384-well P30 dispensing head on the Evolution P3 (EP3) liquid handling platform (PerkinElmer, Waltham, MA) and then 5 uL of diluted compounds was transferred to the wells of assay plates. In the LOPAC screen, compounds were individually tested at a final concentration of 20 uM (0.2% DMSO). After the diluted compounds had been transferred from the daughter plates to the primary HCS assay plates, aluminum adhesive plate seals were applied and the diluted daughter plates were stored frozen at -20C. To confirm active compounds identified in the primary screen, we withdrew the LOPAC daughter plates containing the 200 uM intermediate concentration of library compounds (2.0% DMSO) from -20C storage, thawed them to ambient temperature, centrifuged them for 1-2 min at 50 g, and removed the plate seals. A work list was generated to direct the Multiprobe Janus liquid handling platform (PerkinElmer) to cherry pick 75 uL from the wells of the diluted daughter plates that were flagged active in the primary screen and to reformat these into a 384-well plate hit confirmation daughter plate. Five microliters of primary HCS active compounds was then transferred into triplicate wells of assay plates using a 384-well P30 dispensing head on the Evolution P3 (EP3) liquid handling platform (PerkinElmer). […] Daughter plates containing 2 uL of the serially diluted compounds in DMSO were prepared and replicated from the 384-well serial dilution master plates using the Bravo outfitted with a 384-well transfer head. Aluminum adhesive plate seals were applied and plates were stored at -20C. For testing in the bioassays, daughter plates were withdrawn from -20C storage, thawed to ambient temperature, centrifuged for 1-2 min at 50 g, and the plate seals were removed before the transfer of 38 uL of SFM into wells using the BioTek Microflo liquid handler (BioTek) to generate an intermediate stock concentration of library compounds ranging from 1.95 to 500 uM (5.0% DMSO). […]
# Nucleoli Translocation, AR (gene 367), sequence (P10275 whole entry, looked up): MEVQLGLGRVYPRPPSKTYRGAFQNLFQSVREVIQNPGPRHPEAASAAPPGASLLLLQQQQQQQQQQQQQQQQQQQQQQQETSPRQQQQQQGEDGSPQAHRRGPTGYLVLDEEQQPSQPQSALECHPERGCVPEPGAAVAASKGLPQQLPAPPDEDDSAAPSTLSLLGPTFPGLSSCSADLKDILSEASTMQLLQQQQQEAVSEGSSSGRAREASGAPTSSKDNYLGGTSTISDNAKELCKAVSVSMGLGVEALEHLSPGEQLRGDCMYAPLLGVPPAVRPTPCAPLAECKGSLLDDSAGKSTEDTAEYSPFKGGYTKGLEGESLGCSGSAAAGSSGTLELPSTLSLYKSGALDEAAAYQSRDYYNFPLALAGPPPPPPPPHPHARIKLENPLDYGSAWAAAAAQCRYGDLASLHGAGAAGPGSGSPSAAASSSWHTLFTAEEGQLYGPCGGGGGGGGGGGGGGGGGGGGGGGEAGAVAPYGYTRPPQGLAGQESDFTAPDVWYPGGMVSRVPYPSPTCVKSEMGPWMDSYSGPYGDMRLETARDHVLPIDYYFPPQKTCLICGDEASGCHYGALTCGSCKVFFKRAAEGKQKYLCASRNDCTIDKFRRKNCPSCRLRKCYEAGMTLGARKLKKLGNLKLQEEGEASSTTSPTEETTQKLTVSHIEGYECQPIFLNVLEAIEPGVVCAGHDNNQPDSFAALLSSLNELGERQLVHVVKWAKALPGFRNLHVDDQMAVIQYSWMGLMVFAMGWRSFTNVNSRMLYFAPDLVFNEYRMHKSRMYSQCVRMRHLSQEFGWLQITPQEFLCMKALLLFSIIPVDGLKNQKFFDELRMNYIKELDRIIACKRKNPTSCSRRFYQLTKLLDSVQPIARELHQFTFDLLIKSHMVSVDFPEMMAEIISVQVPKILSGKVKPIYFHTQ
Structure (SMILES),outcome,AC50
C[n+]1ccc(-c2cc[n+](C)cc2)cc1,inactive,
CN(C)N,inactive,
ClC1=C(Cl)[C@]2(Cl)[C@H]3[C@H]([C@H](Cl)C(Cl)[C@@H]3Cl)[C@@]1(Cl)C2(Cl)Cl (stereo not given in full),inactive,
CNC(=O)Oc1cc(C)c(SC)c(C)c1,inactive,50 µM (active)
O=c1[nH]c2c(c(=O)n1C1CCCCC1)CCC2,inactive,
CCCCC(CC)COC(=O)c1cc(Br)c(Br)c(Br)c1Br (stereo not given),inactive,
O=C(NCNC(=O)NC1C(=O)NC(=O)N1CO)NC1C(=O)NC(=O)N1CO (stereo not given),inactive,
C=COCCCl,inactive,
c1ccc2cc3c(cc2c1)-c1cccc2cccc-3c12,inactive,
O=CNC(N1CCN(C(NC=O)C(Cl)(Cl)Cl)CC1)C(Cl)(Cl)Cl (stereo not given),inactive,
Cc1ccc(C)c2ccccc12,inactive,
COP(=S)(OC)SCC(=O)N(C)C=O,inactive,
Clc1c(Cl)c(Cl)c2c(c1Cl)Oc1c(Cl)c(Cl)c(Cl)c(Cl)c1O2,inactive,
O=S1OC[C@@H]2[C@H](CO1)[C@]1(Cl)C(Cl)=C(Cl)[C@]2(Cl)C1(Cl)Cl (stereo not given in full),inactive,
